Measurements: PubChem BioAssay AID431 (Sanford-Burnham Center for Chemical Genomics, 2006)
Out of some 63,000 compounds screened, about 1,100 (1.7%) were called active. This excerpt belongs to a sample that is enriched for actives. Measured potencies and affinities stand elsewhere. Unmarked numbers belong to inactive results.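 Rule for the calls: active = compounds whose percent cytotoxicity in the single-dose primary screen, scaled between solvent and toxic-drug controls, exceeds 50; inactive = the rest.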

experiment: cytotoxicity in KRAS-transformed pancreatic duct cells, primary screen, cell-based, fluorescence, HTS (AID 431); conditions: HPDE-C7K KRASV12 cells, Alamar Blue viability, 48 h; at 10 µM; hits give high values;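 note: 0% = DMSO solvent wells and 100% = doxorubicin-treated wells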

Structure (SMILES) | cytotoxicity
COCCNC(=O)CN1CCC(NC(=O)Nc2ccccc2)CC1 | -1%
Cc1c(C(=O)OCC2CCCO2)[nH]c2c1C(=O)CC(c1ccco1)C2 (stereo unspecified) | 53.3% (active)
CCCc1nnc(NC(=O)c2c(O)c3cccc4c3n(c2=O)CC4)s1 | 43.6%
COc1ccccc1N1CCN(C(=O)C2CCN(S(=O)(=O)c3ccc(Cl)cc3)CC2)CC1 | -11.9%
COc1cc2c(=O)n(-c3ccc(C)cc3)c(=O)n(CC(=O)c3ccc4c(c3)OCO4)c2cc1OC | 2.3%
COCc1nc2ccccc2n1Cc1ccc(Br)cc1 | -5.7%
CCOC(=O)C1=C(CSc2nc3c(cc2C#N)CCC3)OC(N)=C(C#N)C1c1ccccc1 (stereo unspecified) | 108% (active)
Cc1cc(C(=O)N2CCN(c3cccc(Cl)c3)CC2)c(C)o1 | 62.7% (active)
Cc1ccc(NC(=O)CC2SCCNC2=O)cc1Cl (stereo unspecified) | -0.4%
Cc1cccc(CN2CCN(C(=O)c3ccccc3F)CC2)c1 | -6.8%
CSc1nsc(SC)c1NC(=O)OCCc1ccccn1 | -3.5%
CCOC(=O)C(NC(=O)c1ccccc1)=C1CCCCC1 | -19.2%
Cn1c(SCC(=O)Nc2ccc3c(c2)OCCO3)nnc1-c1ccco1 | 10.1%
COc1ccccc1CN(Cc1ccco1)S(=O)(=O)c1ccc(-n2cnnn2)c(OC)c1 | 20.8%
C=CCn1c(SCC(=O)N2CCN(C(=O)c3ccco3)CC2)nc2sc(CC)cc2c1=O | -11.5%
CCNc1nc(Oc2ccc(=O)n(-c3ccccc3)n2)nc(N2CCOCC2)n1 | 4.3%
c1coc(-c2nc3ccccc3nc2-c2ccco2)c1 | -6.2%
O=C(Nc1cnn(Cc2ccc(Cl)cc2)c1)c1cnccn1 | -2.7%
N=c1n(CCN2CCOCC2)c2ccccc2n1CC(O)COc1ccccc1 (stereo unspecified) | -9.7%
COc1ccc(Br)cc1CNc1ccc(O)cc1 | 50% (active)
Cc1ccccc1-c1nc(CS(=O)(=O)CC(=O)NCc2ccc3c(c2)OCO3)c(C)o1 | 14.4%

Structure (SMILES) | cytotoxicity
CCOC(=O)/C=C(\C)Sc1cc(=O)oc2ccccc12 | 77.6% (active)
Cc1ccc(C(=O)NCCCC(=O)O)o1 | -5%
O=C(NCC(F)(F)F)Nc1nnc(C(F)(F)F)s1 | 12.5%
O=C(CSc1ncn(-c2ccccc2)n1)Nc1nc2ccccc2s1 | -3.6%
Cc1ccc2nc(NCc3ccco3)c(C=NCc3ccco3)c(=O)n2c1 | -7.1%
CC(C)Oc1cccc(C(=O)Nc2ccccc2N2CCOCC2)c1 | -2.7%
CCCOC(=O)c1ccc(-c2c(C)noc2-c2ccc(OC)cc2O)o1 | 1.5%
CCN1CCc2c(C#N)c(N3CCOCC3)nc(NCc3ccccc3)c2C1 | -1.3%
CCOc1ccc(C2CC(=O)NC(SCC(=O)OC)=C2C#N)cc1 (stereo unspecified) | -6.5%
Cc1cccc(N2CCN(C(=O)c3ccncc3)CC2C)c1 (stereo unspecified) | 7.3%
Cc1ccc(C)c(OCC(=O)Nc2ccc3c(c2)OCO3)c1 | -3.1%
O=C(CC(c1ccco1)C1CCCCC1=O)c1ccco1 (stereo unspecified) | 14.2%
CCCc1cc(C(=O)Cc2ccc(C(=O)OCC)o2)c(O)cc1O | 24.5%
CCc1ccc(-c2nc(CN3CCC(C(=O)NCCN(CC)c4ccccc4)CC3)c(C)o2)cc1 | 39.2%
CC(=O)C1=C(C)OC(N)=C(C#N)C1c1ccco1 (stereo unspecified) | -7.5%
CC(=O)N1CCN(c2ccc(Nc3ncnc4c3oc3ccccc34)cc2)CC1 | 19.3%
N/C(=N\c1nc2c(c(=O)[nH]1)CCCC2)Nc1ccccc1 | 12.1%
Cc1ccccc1Cn1ccc(NC(=O)c2cc3nc(-c4ccco4)cc(C(F)(F)F)n3n2)n1 | 61.3% (active)
CCOc1ccc(OC(=O)c2cccnc2)cc1 | 10.2%
Cc1cc(NCCN2CCOCC2)n2ncc(-c3ccc(Cl)cc3)c2n1 | 17%
Cc1cc2nc(NC3=NCN(Cc4ccc5c(c4)OCO5)CN3)nc(C)c2cc1C | 90% (active)

Structure (SMILES) | cytotoxicity
Cc1cc(C)c(S(=O)(=O)N2CCN(CCO)CC2)c(C)c1 | -4.9%
Cc1ccc(Nc2nc(C)c(CCC(C)C)c(=O)[nH]2)cc1 | 1.8%
Cc1cc(C(=O)CSc2nc3ccccc3n2CCC#N)c(C)n1Cc1cccs1 | -13.5%
COCCn1nnnc1C(c1ccc(OC)cc1OC)N1CCN(c2ccccc2)CC1 (stereo unspecified) | 11.2%
CCc1nc(SCc2ccccn2)c2c(=O)n(C)c(=O)n(C)c2n1 | -2.5%
COc1ccc(NC(=O)C2CCCN(S(=O)(=O)c3cnc[nH]3)C2)cc1 (stereo unspecified) | -5.3%
Nc1ncn(C(=O)c2ccco2)n1 | 4.4%
CCc1nnc(NC=C2C(=O)OC(C)(C)OC2=O)s1 | -7.7%
COC(=O)c1ccc(Oc2nc(C)cc(Oc3ccccc3)n2)cc1 | -1.7%
COc1ccc(C(=O)Nc2nc3ccccc3[nH]2)cc1OC | -8%
CCOC(=O)CS(=O)(=O)c1ccc2ccccc2c1 | -6.4%
CCOC(=O)c1sc2nc(NC(=O)C3CCCCC3)sc2c1C | 68.2% (active)
Cc1cccc(NC(=O)c2cc3n(n2)C(C(F)(F)F)CC(c2ccc4c(c2)OCO4)N3)c1 (stereo unspecified) | 75.8% (active)
O=c1[nH]c2ccccc2n1CCCN1CCN(C(c2ccccc2)c2ccccc2)CC1 | 31.4%
COc1ccc(-c2cc(C(=O)N3CCN(C(c4ccccc4)c4ccccc4)CC3)no2)cc1 | 2.7%
CCOC(=O)C1=CN(C)C=C(C(=O)OCC)C1c1ccsc1 | 6.2%
O=c1[nH]c(NCCCO)nc2c1C1(CCCC1)Cc1ccccc1-2 | 26.4%
O=C(NC1CCCc2ccccc21)C1CCC(CNc2c(N3CCOCC3)c(=O)c2=O)CC1 (stereo unspecified) | -5%
CCCCn1c(C(C)NC(=O)CCC)nc2ccccc21 (stereo unspecified) | 2.5%
